A short description of experiment [1]: qHTS assay to identify small molecule antagonists of the estrogen related receptor signaling pathway with the pleiotropic PPARgamma coactivator (PGC) from Tox21 10K library - cell viability counter screen (AID 1224840; active = well fitted cell-killing curve with a large enough effect in the repeat runs, not every such curve was filed as active; also: nearly all actives have a fitted effect of over 40% in size; also: potency is read from the fitted curve at half-maximal effect). In outline: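 Viability counter screen, PGC/ERR cells: 17.5 h compound exposure at 37 C, CellTiter-Fluor fluorescence endpoint.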
For orientation: Quantitative high-throughput screening tests each substance at several concentrations.

Experiment [2] is described as follows: qHTS assay to identify small molecule agonists of the estrogen related receptor signaling pathway with the pleiotropic PPARgamma coactivator (PGC) from Tox21 10K library (AID 1224842). Also: nearly all actives have a fitted effect of over 15% in size. Also: potency is read from the fitted curve at half-maximal effect. In outline:
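PGC/ERR reporter cell line, 2,000 cells per well, incubated 6 h at 37 C before 23 nL compound in DMSO was added. After 18 h at 37 C, One-Glo luminescence read following 30 min at room temperature.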

For experiment [3], the target named is Thyrotropin receptor (Homo sapiens) (UniProt P16473). As to the kind of experiment: qHTS assay to identify small molecule agonists of the thyroid stimulating hormone receptor (TSHR) signaling pathway (AID 1224843; calls by dose curve; also: nearly all actives have a fitted effect of over 45% in size). In outline:
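HEK293/TSHR, 800 cells/well; cpd 30 min RT; add cAMP-d2 + anti-cAMP-cryptate, 1 h RT; fluorescence read on plate reader. 15-pt titration, n=3.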

Experiment [4] is described as follows: qHTS assay to identify small molecule agonists of the hypoxia (HIF-1) signaling pathway - cell viability counter screen (AID 1224844; calls by dose curve; also: nearly all actives have a fitted effect of over 50% in size). In outline: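 Same wells as the HIF-1 reporter screen; ME-180 cells carrying HRE-bla, 17 hr treatment at 37C; CellTiter-Glo luminescence read after 30 min at room temperature.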
Experiment [5] is described as follows: qHTS assay to identify small molecule agonists of H2AX (AID 1224845; active = well fitted activation curve with a large enough effect in the signal ratio in the repeat runs, not every such curve was filed as active; the % refers to the signal ratio; also: potency is read from the fitted curve at half-maximal effect). In outline: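 Wild-type CHO-K1 cells, plated overnight, exposed 3hr at 37C to 15 concentrations (0.76% DMSO final). Lysed, then HTRF anti-pH2AX (S139) cryptate and anti-H2AX-d2 antibodies, 24 hr room temperature; 665/620 nm emission read.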
A short description of experiment [6]: qHTS assay to identify small molecule agonists of the hypoxia (HIF-1) signaling pathway (AID 1224846; active = well fitted activation curve with a large enough effect in the signal ratio in the repeat runs, not every such curve was filed as active; the % refers to the signal ratio). In outline:
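In ME-180 cells bearing an HRE-bla construct, 17 h treatment with DMSO-dissolved compounds at 37C was followed by CCF4-AM loading to quantify reporter induction.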

The nature of experiment [7]: qHTS assay to identify small molecule agonists of H2AX - cell viability counter screen (AID 1224847; calls by dose curve; also: nearly all actives have a fitted effect of over 30% in size; also: potency is read from the fitted curve at half-maximal effect). An outline of the steps:
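Cytotoxicity counter screen in wild-type CHO-K1 cells: a 3 hr compound treatment at 37C across 15 concentrations, followed by CellTiter-Glo luminescence to gauge viable cells.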

Experiment [8] can be described thus: qHTS assay to identify small molecule antagonists of the estrogen related receptor (ERR) signaling pathway from Tox21 library (AID 1224848). Also: nearly all actives have a fitted effect of over 50% in size. Also: potency is read from the fitted curve at half-maximal effect. An outline of the steps: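 Compounds dissolved in DMSO are pin-transferred onto ERR reporter cells (2,000 per well) that have settled for 6 h at 37 C. Plates then incubate 18 h at 37 C before ONE-Glo luciferase reagent and a luminescence read 30 min later.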

Experiment [9] is described as follows: qHTS RealTime-Glo MT Cell Viability Assay in HepG2 cells - 24 hour (AID 1224867). Also: nearly all actives have a fitted effect of over 50% in size. Also: potency is read from the fitted curve at half-maximal effect. An outline of the steps:
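Compound treatment began 5 h after plating HepG2 cells (600/well) with NanoLuc luciferase and prosubstrate. Plates stayed at 37 C for 40 h; luminescence was captured at six time points, 0 h through 40 h.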

The nature of experiment [10]: qHTS RealTime-Glo MT Cell Viability Assay in HEK293 cells - 32 hour (AID 1224868). Also: nearly all actives have a fitted effect of over 50% in size. Also: potency is read from the fitted curve at half-maximal effect. In outline:
(§1)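 Quantitative high-throughput screen of the Tox21 10K library in HEK293: cells and RealTime-Glo reagents plated together, compound added at 5 h, luminescence monitored through 40 h at 37 C.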

The nature of experiment [11]: A CellTox Green Cytotoxicity Assay to monitor cytotoxicity in HEK293 cells - 0 hour (AID 1224869). Also: nearly all actives have a fitted effect of over 50% in size. In outline:
(§2)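 Homogeneous no-lysis format: HEK293 cell suspension mixed with CellTox Green reagent, seeded, incubated 5 h at 37 C/5% CO2, then dosed by pintool with compound in DMSO.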

Experiment [12] is described as follows: qHTS RealTime-Glo MT Cell Viability Assay in HepG2 cells - 40 hour (AID 1224870). Also: nearly all actives have a fitted effect of over 50% in size. Also: potency is read from the fitted curve at half-maximal effect. In outline: (§3)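 HepG2 cells (600/well) mixed with RealTime-Glo MT reagent, settled 5 h at 37 C/5% CO2 before compound addition. Nonlytic NanoLuc luminescence from viable-cell prosubstrate reduction read repeatedly during 40 h treatment at 37 C.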
Experiment [13] in a line: qHTS RealTime-Glo MT Cell Viability Assay in HepG2 cells - 8 hour (AID 1224873). Also: nearly all actives have a fitted effect of over 55% in size. Also: potency is read from the fitted curve at half-maximal effect. In outline:
as §3

The nature of experiment [14]: qHTS RealTime-Glo MT Cell Viability Assay in HEK293 cells - 40 hour (AID 1224874). Also: nearly all actives have a fitted effect of over 50% in size. Also: potency is read from the fitted curve at half-maximal effect. To be noted: RealTime-Glo luminescence; max response: stronger effect = lower value. In outline: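 Measured as luminescence from the same continuously cultured HEK293 wells at successive time points (0, 8, 16, 24, 32, 40 h) after compound addition. Reagent present from seeding; dosing at 5 h; incubation 37 C.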

A short description of experiment [15]: A CellTox Green Cytotoxicity Assay to monitor cytotoxicity in HEK293 cells - 24 hour (AID 1224875). Also: nearly all actives have a fitted effect of over 45% in size. Also: potency is read from the fitted curve at half-maximal effect. An outline of the steps: as §2
Experiment [16] is described as follows: A CellTox Green Cytotoxicity Assay to monitor cytotoxicity in HepG2 cells - 16 hour (AID 1224876). Also: nearly all actives have a fitted effect of over 45% in size. Also: potency is read from the fitted curve at half-maximal effect. An outline of the steps:
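Fluorescent DNA-binding dye, 600 HepG2 cells/well, 5 h preincubation then compound in DMSO; same plates read at 0–40 h, 37 C.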

Experiment [17] in a line: qHTS RealTime-Glo MT Cell Viability Assay in HEK293 cells - 16 hour (AID 1224872). Also: nearly all actives have a fitted effect of over 50% in size. Also: potency is read from the fitted curve at half-maximal effect. In outline:
as §1

Experiment [18] in a line: qHTS assay to identify small molecule agonists of the estrogen related receptor (ERR) signaling pathway from Tox21 library (AID 1224849; calls by dose curve; also: nearly all actives have a fitted effect of over 15% in size). To be noted: ERR reporter cell line, ONE-Glo luciferase, 18 h; at 92.4 µM (top of the series) unless noted. An outline of the steps:
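Reporter cells (ERR, NTP source) treated with Tox21 10K compounds 18 h, 37 C. Readout: ONE-Glo luminescence, 30 min RT.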

The nature of experiment [19]: A CellTox Green Cytotoxicity Assay to monitor cytotoxicity in HEK293 cells - 40 hour (AID 1224871). Also: nearly all actives have a fitted effect of over 45% in size. Also: potency is read from the fitted curve at half-maximal effect. In outline: as §2
Experiment [20] in a line: qHTS assay to identify small molecule antagonists of the estrogen related receptor signaling pathway with the pleiotropic PPARgamma coactivator (PGC) from Tox21 10K library (AID 1224841; call rule not given here). In outline:
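In the PGC/ERR line, DMSO solutions of test chemicals are pin-delivered to 2,000 cells/well six hours after dispensing. Following eighteen hours' incubation, One-Glo reagent is added and luminescence recorded.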

A number with no mark means an inactive call. Inconclusive results are not listed. Activity calls are given as the source filed them. Unless noted, calls follow the shape of the dose curve; as a rule, active = well fitted curve in the direction sought with a large enough effect in the repeat runs; inconclusive = weak or mixed curves; inactive = no such curve, though single readings can be large; an effect the other way counts as inactive or inconclusive.
% is scaled to controls: 0 for no effect and ±100 for the full control effect.

Sequence of Thyrotropin receptor (Homo sapiens) (P16473 whole entry, looked up): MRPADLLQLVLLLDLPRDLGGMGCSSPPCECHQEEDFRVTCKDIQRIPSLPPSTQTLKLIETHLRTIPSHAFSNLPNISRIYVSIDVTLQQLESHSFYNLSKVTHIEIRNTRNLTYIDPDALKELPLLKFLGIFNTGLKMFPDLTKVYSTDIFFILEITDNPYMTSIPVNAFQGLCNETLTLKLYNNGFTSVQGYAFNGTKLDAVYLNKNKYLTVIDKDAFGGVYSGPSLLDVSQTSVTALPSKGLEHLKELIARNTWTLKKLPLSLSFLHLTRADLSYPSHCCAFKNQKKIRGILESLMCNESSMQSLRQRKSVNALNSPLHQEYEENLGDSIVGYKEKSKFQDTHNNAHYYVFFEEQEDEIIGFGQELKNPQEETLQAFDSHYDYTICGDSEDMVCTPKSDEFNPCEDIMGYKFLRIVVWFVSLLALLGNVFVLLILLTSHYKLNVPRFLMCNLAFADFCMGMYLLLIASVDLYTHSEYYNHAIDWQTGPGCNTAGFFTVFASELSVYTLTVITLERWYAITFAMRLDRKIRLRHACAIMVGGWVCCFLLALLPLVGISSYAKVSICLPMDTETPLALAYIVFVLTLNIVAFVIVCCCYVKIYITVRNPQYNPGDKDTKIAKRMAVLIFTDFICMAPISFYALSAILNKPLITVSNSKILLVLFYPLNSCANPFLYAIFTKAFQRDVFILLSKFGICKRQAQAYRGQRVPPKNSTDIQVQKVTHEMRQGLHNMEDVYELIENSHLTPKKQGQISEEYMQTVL

Take `[Cl][Sc]([Cl])[Cl]`: the Potency result in [1], in experiment [2], in [3], in experiment [4], in [5] and in experiment [6] was “inactive” throughout. The Potency result in [7], in experiment [8], in experiment [9], in experiment [10], in [11] and in experiment [12] was “inactive” each time. Also, the Potency entry in experiment [13], in experiment [15] and in [16] was “inactive” throughout. Moreover, in experiment [14], the max response is -3.01%.
Regarding `CO[Si](OC)(c1ccccc1)c1ccccc1`, the Potency result in experiment [1], in experiment [2], in [3], in experiment [7], in [9] and in [10] was “inactive” throughout. For the same molecule, the Potency entry in experiment [11], in experiment [12], in experiment [17], in experiment [15] and in [16] was “inactive” each time. The max response in [14] was -18.7%.
As for `CCCCCN=C(N)N/N=C/c1c[nH]c2ccc(OC)cc12`, the Potency in [1] is 21.1 µM (active); in experiment [7] it was 49.2 µM (active); in [8] it was 15 µM (active); in [9], 6.01 µM (active); in [10], 4.25 µM (active); in [12], 5.35 µM (active). Further, the Potency is 6.74 µM (active) in experiment [19]; 4.77 µM (active) in experiment [17]; 10.7 µM (active) in experiment [13]; 4.25 µM (active) in [14]; 6.74 µM (active) in experiment [15]; 6.74 µM (active) in experiment [16]. The Potency entry in experiment [2] and in experiment [11] was “inactive” throughout. Further, in experiment [18], the activity change, positive = activation was -70.2% [at 42.5 µM].
In the case of `CN1CC[C@H](c2c(O)cc(O)c3c(=O)cc(-c4ccccc4Cl)oc23)[C@H](O)C1`, the Potency result in [1], in experiment [20], in [4], in experiment [5], in experiment [8] and in [9] was “inactive” each time. Besides, the Potency entry in [11], in experiment [12], in [13], in experiment [15] and in [16] was “inactive” in each case. In addition, the Potency is 0.531 µM (active) in experiment [2], 0.19 µM (active) in experiment [10] and 0.19 µM (active) in experiment [14]. In addition, the activity change, positive = activation in experiment [18] is 28.6% [at 42.5 µM].
Take `CSc1ccc(O)cc1C`: the Potency entry in experiment [1], in experiment [20], in [2], in experiment [7], in experiment [8] and in experiment [9] was “inactive” throughout. Further, the Potency entry in [11], in experiment [12], in experiment [17], in experiment [13], in experiment [15] and in [16] was “inactive” each time. For the same molecule, the Potency in experiment [5] was 113 µM (active).
On to `CCC1(C)C(=O)N(Cl)C(=O)N1Cl` (centres undefined), for which the Potency entry in experiment [1], in [2], in experiment [3], in experiment [4], in experiment [5] and in experiment [6] was “inactive” each time. The Potency entry in [7], in [8], in experiment [9], in [10], in experiment [11] and in experiment [12] was “inactive” each time. Also, the Potency result in experiment [19], in experiment [17], in experiment [13], in experiment [15] and in [16] was “inactive” throughout. Moreover, the activity change, positive = activation in [18] is -3.41%. Further, in [14], the max response is 2.78%.
As for `CC/C(=C(/c1ccc(O)cc1)c1ccc(OCCN(C)C)cc1)c1ccccc1`, the Potency in [1] was 32 µM (active); in experiment [7], 41.9 µM (active); in experiment [8], 18 µM (active); in experiment [9], 18.2 µM (active); in [10], 9.11 µM (active); in experiment [12], 12.9 µM (active). The Potency in experiment [17] was 12.9 µM (active); in [13], 28.8 µM (active); in [14], 8.12 µM (active); in experiment [15] it was 25.7 µM (active); in experiment [16], 25.7 µM (active). Further, the Potency result in [2] and in [11] was “inactive” in each case. In experiment [18], the activity change, positive = activation is -77.3% [at 42.5 µM].

The values above are taken from PubChem BioAssay (Tox21).
